High-throughput results (PubChem BioAssay)
12-LOX inh = blocks human arachidonate 12S-lipoxygenase; Potency, µM (titrated, usually from 108 µM), most hits filed as inhibitors; actives 1.1% (n = 580,000); purified 12hLO, xylenol orange hydroperoxide absorbance; P18054
Target sequence (P18054 whole entry, looked up): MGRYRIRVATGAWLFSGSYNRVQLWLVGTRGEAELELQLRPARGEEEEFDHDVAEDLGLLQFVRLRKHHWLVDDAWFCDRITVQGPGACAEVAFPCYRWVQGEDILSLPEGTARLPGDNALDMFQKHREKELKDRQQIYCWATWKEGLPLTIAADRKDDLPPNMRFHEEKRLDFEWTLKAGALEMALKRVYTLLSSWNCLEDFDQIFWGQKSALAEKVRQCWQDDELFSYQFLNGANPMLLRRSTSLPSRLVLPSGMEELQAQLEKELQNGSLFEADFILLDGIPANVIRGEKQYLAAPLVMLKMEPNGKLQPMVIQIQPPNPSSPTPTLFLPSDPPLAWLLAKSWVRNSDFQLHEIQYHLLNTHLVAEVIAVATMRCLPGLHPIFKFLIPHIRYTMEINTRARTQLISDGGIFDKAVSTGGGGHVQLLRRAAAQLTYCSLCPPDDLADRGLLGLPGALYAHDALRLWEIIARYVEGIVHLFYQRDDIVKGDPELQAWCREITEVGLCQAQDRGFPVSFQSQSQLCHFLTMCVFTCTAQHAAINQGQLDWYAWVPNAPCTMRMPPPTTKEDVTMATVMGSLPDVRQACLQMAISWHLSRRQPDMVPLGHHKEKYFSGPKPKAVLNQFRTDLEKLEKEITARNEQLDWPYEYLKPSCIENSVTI
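Purified human 12hLO at 150 nM in 25 mM Hepes, 0.01% Triton X-100, pH 7.0, preincubated 15 min at room temperature with compound. Reaction started with 40 uM arachidonic acid, 30 min at room temperature. Hydroperoxide measured by Fe-xylenol orange, 573/405 nm absorbance ratio.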
MCF10A rerep = inducers of DNA re-replication in MCF 10A breast cells; MCF 10A DNA re-replication, Hoechst nuclear intensity, 48 h; Potency, µM (highest dose often 46.1 µM), actives largely listed as activators; actives 2.9% (n = 350,000); AID 624296; further: nearly all actives have a fitted effect of over 50% in size
KB-V1 cytotox = kills drug-selected multidrug resistant KB-V1 cells; Potency, µM (titrated, usually from 46.1 µM), most hits filed as cytotoxic; AID 1347076; KB-V1 MDR cells viability, CellTiter-Glo, 72 h; actives 3.4% (n = 400,000); further: nearly all actives have a fitted effect of over 60% in size
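Cytotoxicity via CellTiter-Glo luminescence after 72 h compound exposure at 37 degrees C. Cells: drug-selected KB-V1 line, DMEM phenol-red free plus 10% FBS. Compounds tested at multiple concentrations; normalized data fitted to concentration-effect curves.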
PINK1 modulator = modulators of PINK1 expression. PINK1 immunofluorescence, high-content cytometry, 24 h. Potency, µM (titrated, usually from 76.6 µM), most hits filed as activators. actives 0.2% (n = 410,000); active means well fitted activation curve with a large enough effect; inconclusive means small, poorly fitted or top-dose-only effect; cell line not stated here; further: nearly all actives have a fitted effect of over 65% in size
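Stable cell line, 250 cells/well, 12 h attachment; compounds pinned at 5 concentrations, 24 h; CCCP control. Fixed with nuclear dye, primary antibodies 12 h at 10 degrees C, secondary plus cell stain; laser-scanning cytometer read.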
KB-3-1 cytotox = kills parental KB-3-1 adenocarcinoma cells | KB-3-1 viability, CellTiter-Glo ATP luminescence, 72 h | Potency, µM (highest dose often 46.1 µM), actives largely listed as cytotoxic | actives 1.4% (n = 400,000) | AID 1347075; further: nearly all actives have a fitted effect of over 60% in size
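Multi-concentration cytotoxicity screen in KB-3-1 cells grown in DMEM lacking phenol red with 10% FBS. After 72 h at 37 °C with compound, ATP-dependent luminescence was recorded.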
SW480 rereplic = induces DNA re-replication in SW480 colon adenocarcinoma cells. SW480 DNA re-replication, Hoechst DNA content imaging, 48 h. Potency, µM (titrated, usually from 46.1 µM), actives largely listed as activators. actives 1.8% (n = 340,000); further: nearly all actives have a fitted effect of over 55% in size
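Readout is total intensity of Hoechst-stained nuclei, excited at 405 nm and collected at 500-530 nm. Compound treatment lasted 48 hr at 37 C in 5% CO2 before staining.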
A number is an active result; i = inactive; ? = inconclusive; nt = not tested or not shown; ! = not confirmed by another sample. A selection: hits, their analogues and other compounds. The true share with any hit is near 5.8%. Unless noted, the call rests on the fitted dose curve; in most records, active means well fitted curve in the direction sought with a large enough effect; inconclusive means small, poorly fitted or top-dose-only effect, or another doubt; inactive means no such curve, though single readings can be large; an effect the other way counts as inactive or inconclusive.

SMILES	12-LOX inh	MCF10A rerep	KB-V1 cytotox	PINK1 modulator	KB-3-1 cytotox	SW480 rereplic
Cc1cc(C)c2oc(C(=O)Nc3cccnc3)cc(=O)c2c1	i	nt	nt	nt	nt	nt
CCOC(=O)CNC(=S)N(Cc1cccs1)C1CCCCC1	i	i	7.3µM	i	i	i
CC(=O)C1=C(C)N(Cc2ccc(Cl)cc2)C(=S)NC1c1ccc(Cl)cc1 (configuration not stated)	45µM	nt	nt	nt	nt	nt
CC(Oc1ccc(-n2cnnn2)cc1)C(=O)Nc1ccccc1Sc1ccccc1 (configuration not stated)	i	nt	nt	nt	nt	nt
CCCCCn1c(N)c(-c2nc3ccccc3s2)c2c([N+](=O)[O-])nn(CC)c(=O)c21	i	2.9µM	18µM	?	i	i
COc1cc(F)ccc1-c1ccnc2nc(Cc3ccc(F)cc3)nn12	i	nt	nt	nt	nt	nt
COc1ccc(OCCOC(=O)c2ccc3nccnc3c2)cc1	i	nt	nt	nt	nt	nt
Cc1ccccc1OCCN1C(=O)NC2(CCc3ccccc32)C1=O (configuration not stated)	i	i	23µM	i	i	i
COc1cc(C(=O)NC(=S)Nc2ccc(Cl)cn2)cc(OC)c1OC	i	?	?	i	i	18.4µM
O=C(Oc1ccc(Cl)cc1)C1CCCC(C(=O)Oc2ccc(Cl)cc2)C1 (configuration not stated)	i	nt	nt	nt	nt	nt
COc1cc2sc3ccc(-c4ccc(CN5CCOCC5)cc4)cc3c(=O)c2cc1OC	i	6.51µM	13µM	i	?	i
COc1ccc(NC(=O)CN2CCC(C)CC2)c([N+](=O)[O-])c1	i	i	i	?	i	i
CC(C)OCCCNC(=S)N1CCC(C(=O)c2ccc(F)cc2)CC1	i	nt	?	i	?	nt
CC1(C)Cc2c(C#N)c(N3CCN(C(=O)c4ccccc4)CC3)nc(-c3ccco3)c2CS1	i	13µM	?	i	?	i
CCN(CC)CCCNc1ccc(-c2nnc(-c3ccc(OCC(C)C)cc3)o2)cn1	?	?	?	i	21µM	21µM
Cc1ccc(C)c(N2CCN(C(=O)Cn3ncc4ccsc4c3=O)CC2)c1	i	nt	4.11µM	i	16.4µM	nt
CCCCSc1nc(N)cc(N2CCCC(C(=O)N3CCOCC3)C2)n1 (configuration not stated)	i	nt	nt	nt	nt	nt
CCOc1ccc(N2C(=O)CC(NCCc3c[nH]c4ccccc34)C2=O)cc1 (configuration not stated)	i	i	i	i	i	2.91µM
Cc1cc(C2=NNC(=NC3CC3)SC2)c(C)n1-c1c(C)n(C)n(-c2ccccc2)c1=O	i	i	i	i	i	i
CC1(C)CC(=O)C2=C(C1)N(c1ccc(F)cc1)C(N)=C(C#N)C2c1cccs1 (configuration not stated)	i	18µM	?	i	i	?
O=C1CCn2nc(-c3ccc(Cl)cc3)cc2N1	i	i	?	i	1.84µM	i
COc1ccc2[nH]c3c(c2c1)CCNC3C1CC=C(C)CC1 (configuration not stated)	?	0.58µM	?	i	21µM	?
O=C(CCl)N1CCN(S(=O)(=O)Cc2ccccc2)CC1	i	?	?	i	23.1µM	i
CC(O)C(NS(=O)(=O)c1ccc(Cl)cc1)C(=O)OCC(=O)c1c[nH]c2ccccc12 (configuration not stated)	?	i	i	i	i	i
COc1cccc(/C=N/n2c(=O)[nH]c3ccccc32)c1OC	i	i	i	i	i	4.1µM
SMILES	12-LOX inh	MCF10A rerep	KB-V1 cytotox	PINK1 modulator	KB-3-1 cytotox	SW480 rereplic
CCCc1cc(=O)oc2cc(OCC(=O)c3ccc(OC)cc3)ccc12	i	nt	nt	nt	nt	nt
CC(C)COc1ccc(C(=O)Nc2sc3c(c2C(=O)O)CC(C)(C)OC3)cc1	i	?	i	i	8.2µM	i
O=C(Nc1cc(Cl)c(Cl)cc1Cl)c1ccc(-c2ccccc2)cc1	i	nt	nt	nt	nt	nt
CCn1c(C)c(C2=CCN(S(=O)(=O)c3ccccc3)CC2)c2ccccc21	i	?	10.3µM	i	?	?
CN(C)CCNc1oc(-c2ccc(F)cc2)nc1S(=O)(=O)c1ccc2c(c1)OCCO2	32µM	nt	nt	nt	nt	nt
CCc1cc[n+](C2=C([O-])c3ccccc3C(=O)/C2=N\S(=O)(=O)c2cccs2)cc1	?	?	i	i	i	4.61µM
COc1ccc(NC(C)C(=O)Nc2ccc(C#N)cc2)cc1Cl (configuration not stated)	i	i	21µM	i	i	i
COc1ccc(-c2nc(Cn3nc(C)c4c(C)onc4c3=O)c(C)o2)cc1	i	nt	nt	nt	nt	nt
O=S(=O)(NCc1ccccc1)c1ccccc1NCCc1ccccc1	i	i	i	i	i	i
CC1(C)NC(=O)N(Cc2coc(-c3cccc(Cl)c3)n2)C1=O	i	nt	nt	nt	nt	nt
O=c1c2cn[nH]c2nc(SCc2ccccc2F)n1-c1ccc(Br)cc1	i	18µM	i	i	i	?
c1csc(CN2Cc3[nH]cnc3C[C@H]2c2nc(-c3ccc4c(c3)OCO4)no2)c1	i	nt	nt	nt	nt	nt
O=[N+]([O-])c1cccc(N=Cc2ccncc2)c1	i	nt	nt	nt	nt	nt
CCOc1ccc2c(c1)sc(N)[n+]2Cc1cc(C)cc2cccnc12	?	8.2µM	1.3µM	?	2.6µM	4.6µM
COc1ccc(C#Cc2c(C=O)n(C)c3ccccc23)cc1	?	?	i	?	?	21µM
CSc1ccccc1NC(=O)/C(=C/c1ccco1)c1ccccc1	50.1µM	nt	nt	nt	nt	nt
Cc1noc(C(C)C)c1C(=O)NCc1cccnc1OC1CCCC1	i	nt	nt	nt	nt	nt
COc1ccc2[nH]c3c(c2c1)CCNC31CCN(C(=O)CC(C)C)CC1	i	nt	nt	nt	nt	nt
CC(C)CN1C(=O)c2cccn2CC1C(=O)NCCN1CCCCC1 (configuration not stated)	i	nt	nt	nt	nt	nt
Cc1cccc(NC(=S)N/N=C2/CCCC(C)C2)c1 (configuration not stated)	35µM	nt	nt	nt	nt	nt
C=CCC1(CO)CCCN(C(=O)c2cccc(N3CCNC3=O)c2)C1 (configuration not stated)	i	nt	nt	nt	nt	nt
COc1ccccc1-c1nc(C#N)c(NCc2ccccc2Cl)o1	i	nt	nt	nt	nt	nt
COc1ccccc1NC(=O)N1CCC(C(=O)c2ccc(F)cc2)CC1	i	i	21µM	i	i	i
